Measured values published in PubChem BioAssay (NCATS).
Results filed as inconclusive are left out. Active and inactive are the calls of the source. Unless noted, the call rests on the fitted dose curve.

Tests used:
[1] = target: Estrogen receptor (Homo sapiens) (UniProt P03372); test: qHTS assay for small molecule antagonists of estrogen receptor alpha signaling (AID 588513; active means well fitted curve in the direction sought with a large enough effect in the signal ratio, with a control signal flat, not every such curve was filed as active; the % refers to the signal ratio; further: on the % scale 0 is the no-effect control and ±100 the full control effect)
Sequence of Estrogen receptor (Homo sapiens) (P03372 whole entry, looked up): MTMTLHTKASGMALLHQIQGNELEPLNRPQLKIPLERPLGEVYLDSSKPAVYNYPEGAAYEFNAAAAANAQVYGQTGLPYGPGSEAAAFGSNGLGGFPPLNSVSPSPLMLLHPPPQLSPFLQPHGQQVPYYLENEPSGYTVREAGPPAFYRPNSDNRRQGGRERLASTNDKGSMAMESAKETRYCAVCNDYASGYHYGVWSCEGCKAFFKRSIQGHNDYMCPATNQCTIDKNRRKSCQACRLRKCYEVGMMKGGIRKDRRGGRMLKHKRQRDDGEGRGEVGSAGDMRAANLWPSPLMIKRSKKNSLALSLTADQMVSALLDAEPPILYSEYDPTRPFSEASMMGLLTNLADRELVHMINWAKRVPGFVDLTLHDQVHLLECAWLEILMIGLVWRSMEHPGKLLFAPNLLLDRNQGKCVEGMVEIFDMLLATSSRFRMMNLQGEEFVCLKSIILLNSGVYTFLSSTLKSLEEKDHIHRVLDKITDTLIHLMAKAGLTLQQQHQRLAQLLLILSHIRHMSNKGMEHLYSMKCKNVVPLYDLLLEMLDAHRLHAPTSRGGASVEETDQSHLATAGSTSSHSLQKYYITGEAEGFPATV
Procedure, shortened: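 Cells were plated at 5000/well and incubated 4 h at 37 C. Compounds were added as 1:2 dilution series, duplicates. 17-beta-estradiol (0.5nM final) was added for 18 h before CCF4 detection.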

[2] = target: Estrogen receptor (Homo sapiens) (UniProt P03372); test: qHTS assay for small molecule agonists of estrogen receptor alpha signaling (AID 588514);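 further: 0% = vehicle only and 100% = reference agonist; nearly all actives have a fitted effect of over 70% in size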
Procedure, shortened: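 Reporter-gene assay. […] controls beta-lactamase in HEK 293 GripTite cells; after 18 hrs with compound, CCF4 substrate is added for 2 hrs and fluorescence is read.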

[3] = qHTS assay for small molecule antagonists of peroxisome proliferator-activated receptor delta signaling (AID 588535); details: HEK293T PPARd-UAS-bla, beta-lactamase FRET ratio, 18 h; 460 nm channel;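 further: cells co-treated with a PPAR-delta agonist as stimulator during compound exposure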
Procedure, shortened: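 Cells were seeded at 4000 per well in assay medium containing 2% charcoal/dextran FBS and held 5 hrs at 37 C. Compounds were then added for 18 hrs. CCF4 substrate was applied for 2 hrs at room temperature before fluorescence reading.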

[4] = target: Vitamin D3 receptor (Homo sapiens) (UniProt P11473); test: qHTS assay for small molecule antagonists of vitamin D receptor signaling (AID 588541);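 further: receptor activated by calcitriol during compound treatment; series mostly up to about 77 µM; on the % scale 0 is the no-effect control and ±100 the full control effect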
Sequence of Vitamin D3 receptor (Homo sapiens) (P11473 whole entry, looked up): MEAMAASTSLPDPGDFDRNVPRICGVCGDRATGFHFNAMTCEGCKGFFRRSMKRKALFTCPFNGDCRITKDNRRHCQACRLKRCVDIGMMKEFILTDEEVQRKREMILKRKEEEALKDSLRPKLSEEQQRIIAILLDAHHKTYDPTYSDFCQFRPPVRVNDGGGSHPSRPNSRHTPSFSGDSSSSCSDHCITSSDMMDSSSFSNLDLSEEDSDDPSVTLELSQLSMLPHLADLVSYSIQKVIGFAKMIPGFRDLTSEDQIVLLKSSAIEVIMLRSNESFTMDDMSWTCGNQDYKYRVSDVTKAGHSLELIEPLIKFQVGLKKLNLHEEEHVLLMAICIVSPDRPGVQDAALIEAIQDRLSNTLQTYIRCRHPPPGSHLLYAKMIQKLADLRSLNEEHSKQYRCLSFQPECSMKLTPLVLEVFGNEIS
Procedure, shortened: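 VDR-UAS-bla HEK293T cells in 2% charcoal-stripped FBS were stimulated with 1-alpha,25-dihydroxyvitamin D3 (3 nM final) plus compound for 16 h at 37 C. The beta-lactamase CCF4 readout was normalized to 50 nM agonist and DMSO, and Hill fits gave IC50.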

[5] = target: Vitamin D3 receptor (Homo sapiens) (UniProt P11473); test: qHTS assay for small molecule agonists of vitamin D receptor signaling (AID 588543);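 further: 0% = DMSO basal and 100% = reference agonist control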
Procedure, shortened: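 qHTS in agonist mode: compound titrations stimulate a VDR-driven β-lactamase reporter in HEK293T cells over 16 h at 37 °C. Response normalized to 50 nM 1α,25-dihydroxyvitamin D3 = 100%, DMSO = 0%; Hill fitting gives EC50 and maximal response.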

[6] = qHTS assay for small molecule agonists of retinoid X receptor alpha signaling (AID 588544); details: HEK293T RXRa-UAS-bla, beta-lactamase reporter, 18 h; 530 nm emission;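 on activation: 0% = DMSO basal wells and 100% = reference agonist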
[7] = target: Retinoic acid receptor RXR-alpha (Homo sapiens) (UniProt P19793); test: as above
Sequence of Retinoic acid receptor RXR-alpha (Homo sapiens) (P19793 whole entry, looked up): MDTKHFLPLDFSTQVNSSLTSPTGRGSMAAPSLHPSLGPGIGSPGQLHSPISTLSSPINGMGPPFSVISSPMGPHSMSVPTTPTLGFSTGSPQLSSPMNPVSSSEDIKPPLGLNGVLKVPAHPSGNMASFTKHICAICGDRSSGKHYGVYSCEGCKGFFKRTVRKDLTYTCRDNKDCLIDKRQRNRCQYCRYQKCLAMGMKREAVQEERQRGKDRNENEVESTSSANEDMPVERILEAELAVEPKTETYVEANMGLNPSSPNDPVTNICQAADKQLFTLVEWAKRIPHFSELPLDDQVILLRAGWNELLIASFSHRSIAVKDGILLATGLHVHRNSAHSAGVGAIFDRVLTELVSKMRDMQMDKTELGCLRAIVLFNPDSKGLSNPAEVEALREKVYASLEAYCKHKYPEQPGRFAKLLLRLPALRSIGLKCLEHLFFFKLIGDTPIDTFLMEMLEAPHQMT

[8] = target: Thyroid hormone receptor beta (Homo sapiens) (UniProt P10828); test: qHTS assay for small molecule agonists of thyroid hormone receptor beta signaling (AID 588545)
Sequence of Thyroid hormone receptor beta (Homo sapiens) (P10828 whole entry, looked up): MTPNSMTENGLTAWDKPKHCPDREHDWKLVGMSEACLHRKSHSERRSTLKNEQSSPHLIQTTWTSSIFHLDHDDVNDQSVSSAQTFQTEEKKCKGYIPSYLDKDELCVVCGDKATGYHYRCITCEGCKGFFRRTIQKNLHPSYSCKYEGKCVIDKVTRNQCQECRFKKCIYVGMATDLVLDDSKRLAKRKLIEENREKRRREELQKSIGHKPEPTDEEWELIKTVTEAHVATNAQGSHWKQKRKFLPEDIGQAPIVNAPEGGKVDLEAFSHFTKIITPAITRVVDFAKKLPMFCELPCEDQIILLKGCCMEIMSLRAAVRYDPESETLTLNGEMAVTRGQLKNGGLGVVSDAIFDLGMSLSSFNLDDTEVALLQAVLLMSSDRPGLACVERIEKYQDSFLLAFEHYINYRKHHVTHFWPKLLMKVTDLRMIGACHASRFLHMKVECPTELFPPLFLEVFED
Procedure, shortened: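 Agonist-mode beta-lactamase reporter assay, HEK 293 cells, 2% charcoal/dextran FBS; cells plated 4 hrs, compound 18 hrs at 37 C, CCF4 2 hrs RT. Normalized to 10 nM T3 (100%) and DMSO (0%); Hill fit gives EC50, efficacy.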

[9] = qHTS assay for small molecule antagonists of retinoid X receptor alpha signaling (AID 588546; active means well fitted inhibition curve with a large enough effect in the signal ratio, with a control signal flat, not every such curve was filed as active; the % refers to the signal ratio;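 further: cells stimulated with 9-cis-retinoic acid as agonist; on the % scale 0 is the no-effect control and ±100 the full control effect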); details: HEK293T RXRa-UAS-bla, beta-lactamase ratio, antagonist mode; measured here: W530 green channel, cytotoxicity proxy
Procedure, shortened: (§1)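 Beta-lactamase reporter inhibition, read as CCF4 fluorescence ratio (ex 405, em 460/530 nm) after 2 h at RT. HEK293T UAS-bla cells, 2500/well, were stimulated with 9-cis-RA at 500 or 100 nM final alongside test compound for 18 h at 37 C.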

[10] = target: Retinoic acid receptor RXR-alpha (Homo sapiens) (UniProt P19793); test: as above; details: HEK293T RXRa-UAS-bla, beta-lactamase ratio, antagonist mode
Procedure, shortened: as §1

[11] = qHTS assay for small molecule activators of the p53 signaling pathway (AID 651743; active means well fitted activation curve with a large enough effect in the signal ratio, not every such curve was filed as active; the % refers to the signal ratio; further: series mostly up to about 92 µM; % of control where 0% means no effect); details: HCT-116 p53RE-bla, beta-lactamase FRET ratio, 16 h; activation: stronger effect = higher value
Procedure, shortened: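 HCT-116 p53RE-bla, 4,000 cells/well; 5 h settle; cpd/DMSO 16 h, 37 C; LiveBLAzer B/G 2 h RT; fluorescence intensity.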

[12] = qHTS assay for environmental chemicals that activate the Aryl hydrocarbon Receptor (AhR) signaling pathway (AID 651777; active means well fitted curve in the direction sought with a large enough effect; an effect the other way counts as inactive or inconclusive; further: % of control where 0% means no effect; nearly all actives have a fitted effect of over 15% in size); details: 1A2-DRE human hepatoma cells, luciferase, 24 h; activation: stronger effect = higher value
Procedure, shortened: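 1A2-DRE human hepatoma reporter line; 1,200 cells/well; cmpd or DMSO 24 h, 37 C/5% CO2; One-Glo 30 min RT; luciferase lum.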

[13] = target: Peroxisome proliferator-activated receptor alpha (Homo sapiens) (UniProt Q07869); test: qHTS assay for small molecule agonists of the peroxisome proliferator-activated receptor alpha (PPARalpha) signaling pathway (AID 651778; active means well fitted curve in the direction sought with a large enough effect; an effect the other way counts as inactive or inconclusive; further: % of control where 0% means no effect); details: PathHunter PPARalpha complementation, chemiluminescence, 6 h; max response: stronger effect = higher value
Sequence of Peroxisome proliferator-activated receptor alpha (Homo sapiens) (Q07869 whole entry, looked up, the tested form may be a part): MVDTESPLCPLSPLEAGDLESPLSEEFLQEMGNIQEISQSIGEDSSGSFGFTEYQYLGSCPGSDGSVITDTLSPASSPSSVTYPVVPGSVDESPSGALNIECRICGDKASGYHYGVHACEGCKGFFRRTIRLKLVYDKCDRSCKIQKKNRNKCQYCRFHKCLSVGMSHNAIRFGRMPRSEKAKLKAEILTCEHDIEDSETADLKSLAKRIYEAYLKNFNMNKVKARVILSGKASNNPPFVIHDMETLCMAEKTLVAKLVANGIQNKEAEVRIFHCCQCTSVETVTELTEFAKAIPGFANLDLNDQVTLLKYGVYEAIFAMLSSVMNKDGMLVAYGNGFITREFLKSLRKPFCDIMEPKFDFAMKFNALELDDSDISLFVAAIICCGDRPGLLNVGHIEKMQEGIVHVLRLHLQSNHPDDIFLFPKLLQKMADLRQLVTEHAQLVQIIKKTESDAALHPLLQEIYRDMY
Procedure, shortened: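 Enzyme-fragment complementation assay in which ligand-bound PPARalpha translocates and forms an active enzyme that generates chemiluminescence. Cells were plated overnight, exposed to compound for 6 hr at 37 C, and then given detection reagent for 60 min at room temperature.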

[14] = qHTS assay for small molecule agonists of the antioxidant response element (ARE) signaling pathway measured by Nrf2-dependant transcriptional activity - cell viability counter screen (AID 720653; active means well fitted curve in the direction sought with a large enough effect in the repeat runs; an effect the other way counts as inactive or inconclusive; further: on the % scale 0 is the no-effect control and ±100 the full control effect); details: ARE-bla HepG2 viability, CellTiter-Glo ATP luminescence, 16 h; max response: stronger effect = lower value
Procedure, shortened: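 ARE-bla HepG2 cells treated with compounds for 16 h at 37C; this counter screen measures viability as intracellular ATP by CellTiter-Glo luminescence after 30 min at room temperature.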

[15] = qHTS assay for cell viability of HEK293 cells (AID 743288; active means well fitted curve in the direction sought with a large enough effect; an effect the other way counts as inactive or inconclusive; further: on the % scale 0 is the no-effect control and ±100 the full control effect; nearly all actives have a fitted effect of over 50% in size); details: ATP luminescence (CellTiter-Glo), 18 h; max response: stronger effect = lower value
Procedure, shortened: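 The Tox21 protocol used parental HEK293 cells treated for 18 h at 37 C with compounds delivered by pintool; ATP-coupled luminescence after 30 min at room temperature gave viability.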

[16] = qHTS assay for cell viability of the p53RE-bla HCT-116 cell line (AID 743292; active means well fitted curve in the direction sought with a large enough effect; an effect the other way counts as inactive or inconclusive; further: on the % scale 0 is the no-effect control and ±100 the full control effect; nearly all actives have a fitted effect of over 55% in size)
Procedure, shortened: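 HCT-116 p53RE-bla cells seeded 4,000/well; 5 h at 37 C; compound (DMSO) added; 16 h at 37 C; CellTiter-Glo added, 30 min RT; luminescence read.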

[17] = qHTS assay for small molecule agonists of the antioxidant response element (ARE) signaling pathway measured by Nrf2-dependant transcriptional activity (AID 720636; active means well fitted curve in the direction sought with a large enough effect in the repeat runs; an effect the other way counts as inactive or inconclusive;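 further: HepG2 cells with an ARE-driven luciferase reporter; % of control where 0% means no effect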)
Procedure, shortened: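 Cells: ARE-luc HepG2 with Nrf2-responsive luciferase. Medium contained 1% dialyzed FBS. Compound exposure lasted 16 hr at 37 C and 5% CO2, followed by ONE-Glo luciferase detection.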

[18] = target: Nuclear receptor subfamily 1 group I member 2 (Rattus norvegicus) (UniProt Q9R1A7); test: qHTS assay for small molecule activators of the rat pregnane X receptor (rPXR) signaling pathway (AID 651751; call rule not given here; further: 0% is about no effect); details: rPXR reporter cells, luciferase (One-Glo), 24 h
Sequence of Nuclear receptor subfamily 1 group I member 2 (Rattus norvegicus) (Q9R1A7 whole entry, looked up): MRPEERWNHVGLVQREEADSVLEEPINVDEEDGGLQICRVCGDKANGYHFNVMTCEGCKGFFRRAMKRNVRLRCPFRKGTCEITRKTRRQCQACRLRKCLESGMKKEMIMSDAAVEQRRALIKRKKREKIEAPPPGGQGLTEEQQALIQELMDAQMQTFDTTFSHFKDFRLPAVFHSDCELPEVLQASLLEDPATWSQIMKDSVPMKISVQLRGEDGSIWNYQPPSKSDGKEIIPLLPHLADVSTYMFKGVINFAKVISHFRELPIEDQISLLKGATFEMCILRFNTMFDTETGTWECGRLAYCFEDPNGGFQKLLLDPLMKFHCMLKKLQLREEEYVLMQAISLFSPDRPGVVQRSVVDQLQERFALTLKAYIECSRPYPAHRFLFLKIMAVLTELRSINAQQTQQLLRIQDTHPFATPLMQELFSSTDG

[19] = qHTS assay for small molecule activators of the human pregnane X receptor (PXR) signaling pathway (AID 720659; call rule not given here; further: 0% is about no effect)
[20] = target: Thyroid hormone receptor beta (Homo sapiens) (UniProt P10828); test: qHTS assay for small molecule antagonists of thyroid hormone receptor beta signaling (AID 588547; active means well fitted inhibition curve with a large enough effect in the signal ratio, with a control signal flat, not every such curve was filed as active; the % refers to the signal ratio); details: TR-UAS-bla HEK293, beta-lactamase ratio, antagonist mode, 18 h
Procedure, shortened: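 TR-UAS-bla GripTite HEK293 cells in 2% charcoal/dextran FBS medium; compounds 0.59 nM to 92 uM with T3 at 0.4nM final, 18 h at 37 C. Beta-lactamase read by CCF4 fluorescence (460/530 nm); Hill fits gave IC50 and efficacy.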

SMILES	Potency [1]	Potency [2]	max response [3] [%]	Potency [4]	outcome [5]	max response [6] [%]	Potency [7]	Potency [8]	max response [9] [%]	max response [10]	activation [11]	activation [12]	max response [13]	max response [14]	max response [15]	Potency [16]	Potency [17]	max response [18]	outcome [19]	activity change % (negative = inhibition) [20]
OCCOCCOCCOCCO	inactive	inactive	-5.22	inactive	inactive	4.51	inactive	inactive	-7.24	-5.67% (inactive)	0.49% (inactive)	2.06% (inactive)	-1.11% (inactive)	2.46% (inactive)	-2.22% (inactive)	inactive	–	–	–	–
CC1=CC2C3CC(C=C3C)C2C1 (stereo unspecified)	inactive	inactive	7.89	inactive	inactive	-8.84	inactive	inactive	-10.9	3.65% (inactive)	–	-1.81% (inactive)	-1.19% (inactive)	1.82% (inactive)	-3.16% (inactive)	inactive	inactive	-0.63% (inactive)	inactive	–
CCCCOCCOCCOCCO	inactive	inactive	-4.48	inactive	inactive	-9.78	inactive	inactive	1.39	-1.08% (inactive)	2.9% (inactive)	1.2% (inactive)	-1.01% (inactive)	5.3% (inactive)	-2.85% (inactive)	inactive	inactive	2.44% (inactive)	inactive	-0.828% (inactive)
c1cc(-c2ccncc2)ccn1	inactive	inactive	–	inactive	inactive	22	inactive	inactive	17.1	-37.6% (inactive)	-5.33% (inactive)	0.354% (inactive)	0.638% (inactive)	-5.96% (inactive)	-10.3% (inactive)	inactive	inactive	-2.25% (inactive)	inactive	-17.5% (inactive)
CCCCCc1ccc(N)cc1	inactive	–	19.2	inactive	inactive	-0.233	inactive	–	-8.57	-25% (inactive)	9.16% (inactive)	1.05% (inactive)	-1.26% (inactive)	5.18% (inactive)	-6.55% (inactive)	inactive	inactive	1.5% (inactive)	inactive	0.338% (inactive)
